The list is not random: actives were taken first. Their share in the collection is about 1%.
GPT2 inh: inhibitors of human GPT2 alanine aminotransferase. Q8TD30. Potency, µM (doses to about 57.7 µM), for the others: top-dose activity change, negative = inhibition, hits mostly inhibitors. Recombinant GPT2, coupled pyruvate oxidase/HRP Amplex Red fluorescence. actives 0.25% (n = 100,000); note: potency is the fitted concentration of half-maximal effect; nearly all actives have a fitted effect of over 60% in size
Target sequence (Q8TD30 whole entry, looked up): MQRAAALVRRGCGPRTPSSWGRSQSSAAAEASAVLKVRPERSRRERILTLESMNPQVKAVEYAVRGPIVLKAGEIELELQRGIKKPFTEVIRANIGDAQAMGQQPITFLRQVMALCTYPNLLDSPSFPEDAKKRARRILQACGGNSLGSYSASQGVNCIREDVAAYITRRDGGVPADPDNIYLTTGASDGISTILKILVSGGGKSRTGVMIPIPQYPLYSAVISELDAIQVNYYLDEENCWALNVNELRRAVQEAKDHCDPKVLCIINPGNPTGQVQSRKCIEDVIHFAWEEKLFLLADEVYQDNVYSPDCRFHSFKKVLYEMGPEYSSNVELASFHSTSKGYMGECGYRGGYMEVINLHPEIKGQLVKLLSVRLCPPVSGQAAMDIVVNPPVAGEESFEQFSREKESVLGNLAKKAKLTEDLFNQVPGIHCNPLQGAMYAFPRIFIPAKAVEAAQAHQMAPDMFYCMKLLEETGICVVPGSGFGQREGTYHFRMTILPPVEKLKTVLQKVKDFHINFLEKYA
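Fluorescence of coupled pyruvate oxidase/HRP/Amplex Red system (50uM Amplex, 30 min, dark) reports pyruvate formed by GPT2. Enzyme reaction: 10ng/uL GPT2, 2mM L-alanine, 250uM a-KG, 30 min room temperature, pH 7.5; 50uM AOA control.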
IP6K1 inh: inhibitors of human IP6K1; IP6K1 kinase, ADP-Glo luminescence, 2 h; stronger effect = lower value; activity change, % (series mostly up to about 58 µM); actives 0.81% (n = 140,000); Q92551; AID 1645851; in the data active = activity change below about -25%
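ADP-Glo luminescence measures ADP made by human IP6K1 during a 2 h RT reaction with ATP/IP6 (mix at 1.3 mM/130 uM); top library doses 57.5 and 19.1 uM final.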
HEK293 viab: reduces viability of HEK-293 SNCA reporter cells; actives 0.12% (n = 150,000); AID 1671193; HEK-293-SNCA-luc viability, GF-AFC fluorescence, 24 h; Potency, µM (titrated, usually from 57.1 µM), inactives show at the top dose activity change, negative = cytotoxicity, actives largely listed as cytotoxic;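 note: potency is the fitted concentration of half-maximal effect; 0% = DMSO-treated cells and -100% = medium-only wells without cells; nearly all actives have a fitted effect of over 30% in size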
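Cytotoxicity counterscreen: after 24 h compound treatment of genome-edited SNCA-luciferase HEK-293 cells, live-cell protease substrate GF-AFC read by fluorescence after 30 min; activity scaled between DMSO (0%) and medium-only (-100%), curves Hill-fitted.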
SNCA expr inhib: SNCA gene expression inhibition | actives 0.17% (n = 140,000) | AID 1671194 | HEK-293 SNCA-luciferase knock-in, luminescence, 24 h | Potency, µM (series often up to 57.2 µM), for inactives: at the top dose activity change, negative = inhibition, hits mostly inhibitors;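 note: potency is the fitted concentration of half-maximal effect; plate controls were DMSO cells for no effect and cell-free wells for full effect; nearly all actives have a fitted effect of over 45% in size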
IP6K1 conf: confirmation of human IP6K1 inhibitors; shares compounds with IP6K1 inh; recombinant IP6K1 kinase, ADP-Glo luminescence, 2 h; Potency, µM (top dose mostly 49 µM), for the others: top-dose activity change, negative = inhibition, actives largely listed as inhibitors; actives 13% (n = 1,200); note: potency is the fitted concentration of half-maximal effect; nearly all actives have a fitted effect of over 65% in size
* marks the source's active call; other numbers are inactive results; ! = not confirmed by another sample; [ ] = dose if it differs, or a comment. Unless noted, calls come from the whole dose curve; as a rule, active = well fitted curve in the direction sought with a large enough effect; inconclusive = small, poorly fitted or top-dose-only effect, or another doubt; inactive = no such curve, though single readings can be large; an effect the other way counts as inactive or inconclusive. Unless noted, % is set by controls: 0 for no effect and ±100 for the full control effect.

What do the screens show for `CCOc1ccc(CNC(=O)C2CCCN(c3nn4cc(-c5ccc(F)cc5)nc4s3)C2)cc1` (stereo unspecified)?
IP6K1 inh: 1.3; HEK293 viab: 4.5%; SNCA expr inhib: 80.6%

What do the screens show for `CCOC(=O)c1ccc(NC(=O)Cc2ccc(-n3c(CC)nc4cccnc43)cc2)cc1`?
IP6K1 inh: -44.5*; HEK293 viab: inconclusive; SNCA expr inhib: 4.7%; IP6K1 conf: inconclusive

What do the screens show for `CCOC(=O)c1cccc(NC(=O)N2CC[C@@H](CC(=O)Nc3ccccc3)[C@@H](CC)C2)c1`?
GPT2 inh: 0.1%; IP6K1 inh: 7.6; HEK293 viab: -6.2%; SNCA expr inhib: 3.2%

Results for O=C(NCc1cccs1)c1ccc2nnc(Cc3ccco3)n2c1 ?
GPT2 inh: inactive; IP6K1 inh: -31.7*!; HEK293 viab: -3.6%[87.6 µM]; SNCA expr inhib: 23.6%[87.6 µM]; IP6K1 conf: inconclusive

How did CCCCNC(=O)CN1CCN(c2ncc(NC(=O)c3ccc(Cl)cc3)cc2C(=O)O)CC1 do in these assays?
IP6K1 inh: -58.5*; HEK293 viab: 12.5%; SNCA expr inhib: 27.8%; IP6K1 conf: inconclusive

What do the screens show for `O=C(CCS(=O)(=O)c1ccccc1)N(Cc1cccnc1)c1nc2ccc(F)cc2s1`?
IP6K1 inh: -26.1*; HEK293 viab: -5.9%; SNCA expr inhib: 41.8%; IP6K1 conf: -12.3%

Results for COc1cccc(NC(=O)c2cnc(SCC(=O)N3CCCc4ccccc43)n(C)c2=O)c1 ?
IP6K1 inh: -27.5*; HEK293 viab: -3.3%; SNCA expr inhib: 9.4%; IP6K1 conf: -2.6%

Results for CC(C)c1nc2ccc(C(=O)NCCCN3CCN(c4ccc(F)cc4)CC3)cc2o1 ?
IP6K1 inh: 17.1; HEK293 viab: 10.3%; SNCA expr inhib: 0.4%

Results for CC1=NN(c2ccccc2)C(=O)C1 ?
GPT2 inh: inconclusive; IP6K1 inh: -32.3*; HEK293 viab: 4.6%; SNCA expr inhib: -29.0%[25.6 µM]; IP6K1 conf: -14.0%

Results for CCN1CCN(C(c2ccc(F)cc2)c2sc3nc(-c4ccco4)nn3c2O)CC1 (stereo unspecified) ?
IP6K1 inh: -29.5*; HEK293 viab: inconclusive; SNCA expr inhib: 45.7%; IP6K1 conf: inconclusive

Results for CCOC(=O)N1CCN(Cc2nc3cc(NC(=O)C(C)C)ccc3n2C(C)C)CC1 ?
IP6K1 inh: -35.9*; HEK293 viab: -10.4%; SNCA expr inhib: -23.2%; IP6K1 conf: 6.1%

Results for C=CC(=O)Nc1cc(Nc2ncc(Cl)c(-c3c[nH]c4ccccc34)n2)c(OC)cc1N(C)CCN(C)C ?
GPT2 inh: inactive; IP6K1 inh: -25.6*; HEK293 viab: inconclusive; IP6K1 conf: inconclusive

What do the screens show for `COCCCNC(=O)C1(C)CN(C)Cc2ccc(NCc3ccccc3)nc21` (stereo unspecified)?
GPT2 inh: inactive; IP6K1 inh: 11.2; HEK293 viab: -5.1%[87.6 µM]; SNCA expr inhib: -4.1%[87.6 µM]

Results for COc1cc(O)c2c(c1)C1OC1C[C@H](O)[C@H](O)C(=O)C=CC[C@H](C)OC2=O (stereo partly specified) ?
GPT2 inh: inactive; HEK293 viab: inconclusive; SNCA expr inhib: -20.0%

Results for O=c1c(S(=O)(=O)c2ccc(Cl)cc2)cn(Cc2ccc(F)cc2)c2ccc(F)cc12 ?
IP6K1 inh: -37.6*; HEK293 viab: 13.9%; SNCA expr inhib: 23.5%; IP6K1 conf: inconclusive

Results for O=C(Nc1ccc(Cl)cc1)c1cc(S(=O)(=O)N2CCCc3ccccc32)ccc1F ?
IP6K1 inh: 2.4; HEK293 viab: -13.3%; SNCA expr inhib: 33.3%

Results for Cc1ccc(NC(=O)Cn2ncn3c(cc4ccccc43)c2=O)cc1F ?
IP6K1 inh: -1.5; HEK293 viab: 2.2%; SNCA expr inhib: 6.4%

What do the screens show for `CCOC(=O)c1ccc(NC(=O)c2cc(=O)c3cc(CC)ccc3o2)cc1`?
IP6K1 inh: -12.4; HEK293 viab: -1.6%; SNCA expr inhib: 49.5%

How did O=C(c1ccc2c(c1)OCO2)N1CC2(C1)C(=O)Nc1ccccc12 do in these assays?
GPT2 inh: -2.3%; IP6K1 inh: -16.2; HEK293 viab: -1.8%; SNCA expr inhib: -5.3%

How did CC(C)(C)c1nc2c3cc[nH]c(=O)c3c3cc(F)ccc3c2[nH]1 do in these assays?
GPT2 inh: 2.4%; HEK293 viab: 0.5%; SNCA expr inhib: -13.1%; IP6K1 conf: -27.9%

Results for Cc1noc(C)c1-c1cc2c(cc(-c3ccccc3)n2C)c(-c2ccnn2C)n1 ?
GPT2 inh: -5.9%[88.5 µM]; IP6K1 inh: -45.2*; HEK293 viab: -16.6%[87.6 µM]; SNCA expr inhib: 17.3%[87.6 µM]; IP6K1 conf: inconclusive

How did Cc1ccccc1-c1cc(O)c2c(c1)CN(Cc1ccoc1)CCO2 do in these assays?
GPT2 inh: 3.2%; IP6K1 inh: 9.4; HEK293 viab: -0.6%; SNCA expr inhib: -2.0%

Results for COc1ccc(-c2nn(-c3ccc(C)cc3C)c(OC(C)=O)c2-c2ccc(NC(C)=O)cc2)c(OC)c1 ?
GPT2 inh: inconclusive; IP6K1 inh: 0.6; HEK293 viab: 16.1%; SNCA expr inhib: 6.2%

What do the screens show for `Cc1cccc(Nc2sc(C(=O)c3ccc(Cl)cc3)c(N)c2C(N)=O)c1`?
IP6K1 inh: -38.8*; HEK293 viab: -9.2%; SNCA expr inhib: 0.0%; IP6K1 conf: -10.1%

How did COc1cc(/C=C(\C#N)C(=O)c2ccc(O)c(O)c2)cc(I)c1O do in these assays?
GPT2 inh: inconclusive; HEK293 viab: -16.1%; SNCA expr inhib: 2.1%; IP6K1 conf: 2.06µM*

Results for CC(C)Oc1ccc2c(NC(=O)C3CCOC3)nn(Cc3ccccc3)c2c1 (stereo unspecified) ?
GPT2 inh: -5.3%[11.5 µM]; IP6K1 inh: 5.4; HEK293 viab: 2.8%; SNCA expr inhib: -22.1%

What do the screens show for `Cc1cccc(CN2C(=O)c3ccccc3Sc3ccc(C(=O)NCc4ccco4)cc32)c1`?
IP6K1 inh: 4.9; HEK293 viab: -11.3%; SNCA expr inhib: 17.1%

Results for Cc1cc(NC(=O)c2cccc(NC(=O)/C=C/CN(C)C)c2)ccc1Nc1nccc(-c2cccnc2)n1 ?
GPT2 inh: inactive; IP6K1 inh: -34.0*; HEK293 viab: -30.8%; IP6K1 conf: inconclusive

Results for O=C(CN1C(=O)CCSc2ccc(S(=O)(=O)N3CCCC3)cc21)Nc1ccccc1Cl ?
IP6K1 inh: -1.1; HEK293 viab: 2.9%; SNCA expr inhib: 15.0%

Results for COc1cccc(Cn2c(C)c(CNCc3ccccc3Cl)c(C(=O)O)c2C)c1 ?
IP6K1 inh: -26.7*; HEK293 viab: -1.9%; SNCA expr inhib: -19.7%; IP6K1 conf: 0.7%

How did COc1cccc(-c2nnnn2[C@H]2CO[C@H]3[C@@H]2OC[C@@H]3NS(=O)(=O)c2ccccc2C#N)c1 do in these assays?
GPT2 inh: -11.1%; IP6K1 inh: 16.7; HEK293 viab: -0.1%; SNCA expr inhib: -4.8%

How did CCOC(=O)[C@@H]1[C@@H](OC)C(=O)N(C)C12CCN(S(=O)(=O)c1ccc(NC(C)=O)cc1)CC2 do in these assays?
IP6K1 inh: 3.0

How did CO[C@H]1[C@H](NC(=O)c2c(F)ccc(C)c2F)c2ccccc2C12CCNCC2 do in these assays?
GPT2 inh: -32.4%; IP6K1 inh: 15.5; HEK293 viab: -20.8%; SNCA expr inhib: 17.5%

Source: PubChem
